Growth data for ten compounds are collected here from PubChem BioAssay (NCI).

The structures appear in SMILES notation. This is part of a sample that, as a whole, favours compounds with a hit. Of some 83,000 tested, about 20% had one in any assay.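 Values shown are percent growth following 48 h exposure of cells in 96-well plates to a single concentration of compound; below 10 was considered active.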 Unmarked numbers belong to inactive results. Activity calls are given as the source filed them.

Test systems include SK-MEL-2 melanoma; SN12C renal; UO-31 renal; TK-10 renal; ACHN renal; CAKI-1 renal; CCRF-CEM leukemia; MOLT-4 leukemia; SR leukemia; RPMI-8226 leukemia; OVCAR-5 ovarian; OVCAR-4 ovarian; SK-OV-3 ovarian; IGROV1 ovarian; OVCAR-3 ovarian; NCI/ADR-RES ovarian; A498 renal; OVCAR-8 ovarian; HS 578T breast; EKVX NSCLC.
Assay in all cases: NCI-60 one-dose screen, 48 h (100 = growth as untreated, 0 = no growth, -100 = all killed)
Holding throughout (details): 10 µM unless noted

In the case of `Cc1ccc(/C=C2\CNC/C(=C\c3ccc(C)cc3)C2=O)cc1`, the growth in the assay with SK-MEL-2 melanoma is 61%; in the assay on SN12C renal, -61.3% (active); in the assay with UO-31 renal it was -81.2% (active); with TK-10 renal it was 16.9%; with ACHN renal it was -82.5% (active); in the assay with CAKI-1 renal, -44.1% (active). Besides, the growth in the assay on CCRF-CEM leukemia was -3.56% (active); in the assay on MOLT-4 leukemia, -11.4% (active); in the assay on SR leukemia, -2.99% (active); with RPMI-8226 leukemia it was -30.6% (active); with OVCAR-5 ovarian it was -28.4% (active); with OVCAR-4 ovarian, 9.79% (active). Moreover, the growth in the assay with SK-OV-3 ovarian was 30.5%; with IGROV1 ovarian, -71.2% (active); in the assay on OVCAR-3 ovarian it was -58.5% (active); in the assay on NCI/ADR-RES ovarian, -51.3% (active).

On to `O=C(c1ccccc1)N(CCCl)C(=O)N(CCCl)C(=O)c1ccccc1`, for which the growth with SK-MEL-2 melanoma is 93.5%; in the assay on SN12C renal it was 94.1%; in the assay with TK-10 renal, 103%; in the assay with ACHN renal, 94.1%; with CAKI-1 renal, 97.3%; in the assay on A498 renal it was 96.6%. Besides, the growth in the assay on CCRF-CEM leukemia was 100%; in the assay on MOLT-4 leukemia it was 86.3%; in the assay with SR leukemia, 94.4%; in the assay with RPMI-8226 leukemia, 101%; in the assay with OVCAR-8 ovarian, 98.5%; in the assay with OVCAR-5 ovarian it was 91%. Besides, the growth in the assay with OVCAR-4 ovarian is 105%; in the assay with SK-OV-3 ovarian it was 104%; with IGROV1 ovarian, 103%; in the assay with OVCAR-3 ovarian, 107%; in the assay with HS 578T breast, 110%.

With `Cc1cc(C)c(C#N)c(Sc2nc(C)c([N+](=O)[O-])c(C)c2C#N)n1`, the growth in the assay with SK-MEL-2 melanoma is 69.4%; in the assay with SN12C renal, 47.4%; in the assay on UO-31 renal, 39.3%; in the assay on TK-10 renal it was 75.2%; in the assay with ACHN renal, 39.3%; in the assay on CAKI-1 renal it was 0.956% (active). Further, the growth with A498 renal is 110%; in the assay on SR leukemia, 22.7%; in the assay with RPMI-8226 leukemia it was 48.7%; with OVCAR-8 ovarian it was 77.2%; with OVCAR-5 ovarian, 90.1%; in the assay with OVCAR-4 ovarian, 66.6%. Also, the growth is 81.3% in the assay on SK-OV-3 ovarian; 82.9% in the assay on IGROV1 ovarian; 68.6% in the assay with OVCAR-3 ovarian; 118% in the assay with HS 578T breast; 77.9% in the assay with NCI/ADR-RES ovarian.

In the case of `CCCCCCCCCCCC(=O)OC(C)C(=O)NCCCC` (stereo not drawn), the growth in the assay with SK-MEL-2 melanoma is 108%; in the assay on SN12C renal, 102%; in the assay with UO-31 renal it was 94.5%; in the assay on TK-10 renal, 90.8%; in the assay with CAKI-1 renal, 99.1%; in the assay with CCRF-CEM leukemia, 101%. In addition, the growth in the assay on MOLT-4 leukemia is 87.7%; with SR leukemia, 85.7%; in the assay with RPMI-8226 leukemia, 104%; in the assay on OVCAR-8 ovarian, 100%; with OVCAR-4 ovarian, 108%; in the assay on SK-OV-3 ovarian it was 102%. The growth in the assay on IGROV1 ovarian is 107%; in the assay on OVCAR-3 ovarian, 107%; in the assay with HS 578T breast, 101%; in the assay on NCI/ADR-RES ovarian it was 101%.

In the case of `O=[N+]([O-])c1cc(-c2ccccc2)c(O)c([N+](=O)[O-])c1`, the growth with SK-MEL-2 melanoma is 75.2%; with SN12C renal, 73.7%; in the assay on TK-10 renal, 89.2%; in the assay with ACHN renal, 87.7%; in the assay on A498 renal, 82.3%; in the assay on CCRF-CEM leukemia, 16.3%. In addition, the growth in the assay on MOLT-4 leukemia is 71.9%; in the assay with SR leukemia, 80.4%; in the assay on RPMI-8226 leukemia it was 38.9%; in the assay on OVCAR-8 ovarian, 91.7%; in the assay on OVCAR-4 ovarian it was 62.6%; in the assay on SK-OV-3 ovarian, 83%. In addition, the growth was 106% in the assay with IGROV1 ovarian, 69.7% in the assay on OVCAR-3 ovarian and 84.4% in the assay with HS 578T breast.

Take `O=[N+]([O-])CC(O)c1ccccc1` (stereo not drawn): the growth in the assay on SK-MEL-2 melanoma is 120%; in the assay with SN12C renal, 101%; in the assay with UO-31 renal, 96.8%; in the assay with TK-10 renal, 111%; with ACHN renal, 102%; in the assay with CAKI-1 renal, 95.9%. Further, the growth was 98.6% with MOLT-4 leukemia; 88.2% in the assay on SR leukemia; 89.7% in the assay on RPMI-8226 leukemia; 97.7% in the assay with OVCAR-8 ovarian; 95.7% in the assay with OVCAR-5 ovarian; 93.8% with OVCAR-4 ovarian. For the same compound, the growth is 118% with SK-OV-3 ovarian; 112% with IGROV1 ovarian; 121% with OVCAR-3 ovarian; 125% with HS 578T breast; 101% in the assay with NCI/ADR-RES ovarian.

For `CCOc1ccc(Nc2nc3c(s2)C(=O)c2ccccc2C3=O)cc1`, the growth is 101% with SK-MEL-2 melanoma; 51.3% in the assay with SN12C renal; 127% in the assay with TK-10 renal; 75.1% with ACHN renal; 74.2% with CAKI-1 renal; 76.7% in the assay with A498 renal. In addition, the growth was 51.4% with CCRF-CEM leukemia; 48.5% in the assay with MOLT-4 leukemia; 46.6% in the assay with SR leukemia; 51% in the assay on RPMI-8226 leukemia; 68.4% with OVCAR-8 ovarian; 112% with OVCAR-5 ovarian. Further, the growth in the assay with OVCAR-4 ovarian was 65.5%; in the assay with SK-OV-3 ovarian, 103%; in the assay on IGROV1 ovarian it was 82.2%; with OVCAR-3 ovarian, 53.9%; with HS 578T breast, 96.8%; in the assay with NCI/ADR-RES ovarian, 75.2%.

Turning to `CCCCCCCCCCCCCCCCCC1=NCCCN1CCO`, the growth was 111% with SK-MEL-2 melanoma; 96.8% in the assay on SN12C renal; 93.4% in the assay with UO-31 renal; 116% with TK-10 renal; 105% with CAKI-1 renal; 97.4% in the assay with CCRF-CEM leukemia. Also, the growth in the assay with SR leukemia was 95.6%; in the assay on RPMI-8226 leukemia, 103%; with OVCAR-8 ovarian, 101%; with OVCAR-5 ovarian it was 98.5%; with OVCAR-4 ovarian it was 112%; in the assay with SK-OV-3 ovarian, 97.6%. Besides, the growth with IGROV1 ovarian is 105%; in the assay with OVCAR-3 ovarian it was 114%; in the assay on HS 578T breast it was 101%; with NCI/ADR-RES ovarian, 105%.

Take `O=C1/C(=C/c2ccccn2)CCc2ccccc21`: the growth is 105% in the assay with SK-MEL-2 melanoma; 102% in the assay on SN12C renal; 101% in the assay on UO-31 renal; 95.4% with TK-10 renal; 104% with ACHN renal; 84.8% with CAKI-1 renal. Also, the growth in the assay on A498 renal was 77.7%; with SR leukemia, 51.2%; in the assay on RPMI-8226 leukemia, 14.6%; with OVCAR-8 ovarian, 109%; in the assay with OVCAR-5 ovarian, 108%; in the assay with OVCAR-4 ovarian it was 104%. Also, the growth is 86.6% in the assay with SK-OV-3 ovarian; 114% in the assay with IGROV1 ovarian; 109% with OVCAR-3 ovarian; 98.1% in the assay with HS 578T breast; 106% in the assay with NCI/ADR-RES ovarian.

Consider `O=C(NNc1ccccc1)OCc1ccccc1`, for which the growth was 91% in the assay with EKVX NSCLC; 84.9% with SN12C renal; 56.8% with UO-31 renal; 90% with TK-10 renal; 50.2% in the assay on ACHN renal; 28.3% with CAKI-1 renal. Moreover, the growth was 86.1% in the assay with A498 renal; 22% in the assay on CCRF-CEM leukemia; 26.9% in the assay on MOLT-4 leukemia; 47.1% in the assay on SR leukemia; 64.2% with RPMI-8226 leukemia; 61.4% in the assay with OVCAR-8 ovarian. The growth in the assay on OVCAR-5 ovarian was 53.1%; in the assay with OVCAR-4 ovarian it was 112%; in the assay on SK-OV-3 ovarian, 105%; in the assay on IGROV1 ovarian, 58.7%; in the assay with OVCAR-3 ovarian it was 91.4%; with HS 578T breast, 91.8%. Also, in the assay on NCI/ADR-RES ovarian, the growth was 55.2%.
